Measured values taken from the supplement of paper PMC7411054.
Structures can show the parent of a compound that is named as a salt.

Assays:
Conditions in all cases: treatment time: 24 h
A549-ACTB-RAB5A [1] = test: lowest phenotypically active concentration; higher = less potent
Outline: (§1)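 After 24 h at 0.3, 1, 3 or 9 µM, with four wells per treatment, fifteen gene-edited A549, HepG2 and WPMY1 reporter lines carrying BFP, GFP and RFP/FusionRed were imaged live. Each well's live-cell features were expressed relative to solvent control wells. Deviation required ≥3 of 4 wells past the 95th percentile of control Euclidean distances, and reproducibility a median replicate Pearson correlation over the 95th percentile of non-replicates. Phenotypic activity rested on both.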

WPMY1-ACTB-RAB5A [2] = test: as above
Outline: as §1

WPMY1-CANX-COX4 [3] = test: as above
Outline: as §1

WPMY1-GM130-SQSTM1 [4] = test: as above
Outline: as §1

A549-ACTB-RAB5A [5] = test: phenotypically active (imaging signature differs from DMSO and reproducible) at any of 0.3-9 uM (binary (1 = active, 0 = inactive)); higher = active
Outline: as §1

A549-CANX-COX4 = test: as above
Outline: as §1

A549-GM130-SQSTM1 [6] = test: as above
Outline: as §1

A549-TP53BP1-CLTA = test: as above
Outline: as §1

A549-TUBA1B-RELA = test: as above
Outline: as §1

HepG2-ACTB-RAB5A = test: as above
Outline: as §1

HepG2-CANX-COX4 = test: as above
Outline: as §1

HepG2-GM130-SQSTM1 = test: as above
Outline: as §1

HepG2-TP53BP1-CLTA = test: as above
Outline: as §1

HepG2-TUBA1B-RELA = test: as above
Outline: as §1

WPMY1-ACTB-RAB5A [7] = test: as above
Outline: as §1

WPMY1-CANX-COX4 [8] = test: as above
Outline: as §1

WPMY1-GM130-SQSTM1 [9] = test: as above
Outline: as §1

WPMY1-TP53BP1-CLTA = test: as above
Outline: as §1

WPMY1-TUBA1B-RELA = test: as above
Outline: as §1

A549-GM130-SQSTM1 [10] = test: lowest phenotypically active concentration; higher = less potent
Outline: as §1

| Compound | lowest phenotypically active concentration (A549-ACTB-RAB5A [1]) [µM] | lowest phenotypically active concentration (WPMY1-ACTB-RAB5A [2]) [µM] | lowest phenotypically active concentration (WPMY1-CANX-COX4 [3]) [µM] | lowest phenotypically active concentration (WPMY1-GM130-SQSTM1 [4]) [µM] | phenotypically active (A549-ACTB-RAB5A [5]) | phenotypically active (A549-CANX-COX4) | phenotypically active (A549-GM130-SQSTM1 [6]) | phenotypically active (A549-TP53BP1-CLTA) | phenotypically active (A549-TUBA1B-RELA) | phenotypically active (HepG2-ACTB-RAB5A) | phenotypically active (HepG2-CANX-COX4) | phenotypically active (HepG2-GM130-SQSTM1) | phenotypically active (HepG2-TP53BP1-CLTA) | phenotypically active (HepG2-TUBA1B-RELA) | phenotypically active (WPMY1-ACTB-RAB5A [7]) | phenotypically active (WPMY1-CANX-COX4 [8]) | phenotypically active (WPMY1-GM130-SQSTM1 [9]) | phenotypically active (WPMY1-TP53BP1-CLTA) | phenotypically active (WPMY1-TUBA1B-RELA) | lowest phenotypically active concentration (A549-GM130-SQSTM1 [10]) [µM] |
| --- | --- | --- | --- | --- | --- | --- | --- | --- | --- | --- | --- | --- | --- | --- | --- | --- | --- | --- | --- | --- |
| Cc1cccc(-c2n[nH]cc2-c2ccc(F)c(-c3cnn(CCO)c3)c2)n1 | 9 | 9 | 9 | 9 | 1 (active) | 0 (inactive) | 0 (inactive) | 0 (inactive) | 0 (inactive) | 0 (inactive) | 1 (active) | 0 (inactive) | 1 (active) | 0 (inactive) | 1 (active) | 1 (active) | 1 (active) | 1 (active) | 1 (active) |  |
| O=C(O/N=C1\c2ccccc2-c2nc3ccccc3nc21)c1ccco1 | 9 | 9 | 9 |  | 1 (active) | 0 (inactive) | 0 (inactive) | 0 (inactive) | 0 (inactive) | 0 (inactive) | 0 (inactive) | 0 (inactive) | 0 (inactive) | 0 (inactive) | 1 (active) | 1 (active) | 0 (inactive) | 1 (active) | 1 (active) |  |
| O=c1c(-c2ccc(O)cc2)coc2cc(O)cc(O)c12 [Genistein] |  | 9 | 9 |  | 0 (inactive) | 0 (inactive) | 1 (active) | 1 (active) | 1 (active) | 0 (inactive) | 0 (inactive) | 0 (inactive) | 0 (inactive) | 0 (inactive) | 1 (active) | 1 (active) | 0 (inactive) | 1 (active) | 1 (active) | 9 |
| CCc1ccc(/C=C/C(=O)Nc2ccc(C(C)=O)cc2)o1 [Heclin] |  |  |  |  | 0 (inactive) | 0 (inactive) | 1 (active) | 0 (inactive) | 1 (active) | 0 (inactive) | 0 (inactive) | 0 (inactive) | 0 (inactive) | 0 (inactive) | 0 (inactive) | 0 (inactive) | 0 (inactive) | 0 (inactive) | 0 (inactive) | 9 |
| COc1ccc(-n2c(SCCCN3C(=O)c4cccc5cccc(c45)C3=O)nnc2-c2ccncc2)cc1 |  |  |  |  | 0 (inactive) | 0 (inactive) | 1 (active) | 0 (inactive) | 1 (active) | 0 (inactive) | 0 (inactive) | 0 (inactive) | 0 (inactive) | 0 (inactive) | 0 (inactive) | 0 (inactive) | 0 (inactive) | 0 (inactive) | 0 (inactive) | 3 |
| O=S(=O)(c1ccccc1)N(CC(F)(F)F)c1ccc(C(O)(C(F)(F)F)C(F)(F)F)cc1 |  |  |  |  | 0 (inactive) | 0 (inactive) | 1 (active) | 0 (inactive) | 0 (inactive) | 0 (inactive) | 0 (inactive) | 0 (inactive) | 0 (inactive) | 0 (inactive) | 0 (inactive) | 0 (inactive) | 0 (inactive) | 0 (inactive) | 0 (inactive) | 9 |
| Cc1cccc(CN2CCN(C(c3ccccc3)c3ccc(Cl)cc3)CC2)c1 (centres undefined) [Meclizine dihydrochloride] | 9 |  |  |  | 1 (active) | 0 (inactive) | 0 (inactive) | 0 (inactive) | 0 (inactive) | 0 (inactive) | 0 (inactive) | 0 (inactive) | 0 (inactive) | 1 (active) | 0 (inactive) | 0 (inactive) | 0 (inactive) | 0 (inactive) | 0 (inactive) |  |
| COc1ccc(CCc2nc3c(C)c(-c4c(C)noc4C)c(C)cc3n2CCN2CCOCC2)cc1 |  |  |  |  | 0 (inactive) | 0 (inactive) | 1 (active) | 0 (inactive) | 0 (inactive) | 0 (inactive) | 0 (inactive) | 0 (inactive) | 0 (inactive) | 0 (inactive) | 0 (inactive) | 0 (inactive) | 0 (inactive) | 0 (inactive) | 0 (inactive) | 9 |
| CC(=O)S[C@@H]1CC2=CC(=O)CC[C@]2(C)[C@H]2CC[C@@]3(C)[C@@H](CC[C@@]34CCC(=O)O4)[C@H]12 [spironolactone] | 9 |  |  | 9 | 1 (active) | 0 (inactive) | 0 (inactive) | 0 (inactive) | 0 (inactive) | 0 (inactive) | 0 (inactive) | 0 (inactive) | 0 (inactive) | 0 (inactive) | 0 (inactive) | 0 (inactive) | 1 (active) | 0 (inactive) | 0 (inactive) |  |
| COc1cc2nc3occc3c(OC)c2cc1OC [Kokusaginine] |  |  |  |  | 0 (inactive) | 0 (inactive) | 1 (active) | 0 (inactive) | 0 (inactive) | 0 (inactive) | 0 (inactive) | 0 (inactive) | 0 (inactive) | 0 (inactive) | 0 (inactive) | 0 (inactive) | 0 (inactive) | 0 (inactive) | 0 (inactive) | 3 |
| Cc1cc(C(C)Nc2ccccc2)c2nc(N3CCOCC3)cc(=O)n2c1 (centres undefined) | 9 |  | 9 | 9 | 1 (active) | 0 (inactive) | 0 (inactive) | 0 (inactive) | 0 (inactive) | 1 (active) | 0 (inactive) | 0 (inactive) | 0 (inactive) | 0 (inactive) | 0 (inactive) | 1 (active) | 1 (active) | 0 (inactive) | 0 (inactive) |  |
| N=C(N)NC(=N)NCCc1ccccc1 [phenformin] |  |  |  |  | 0 (inactive) | 1 (active) | 1 (active) | 0 (inactive) | 0 (inactive) | 0 (inactive) | 0 (inactive) | 0 (inactive) | 0 (inactive) | 0 (inactive) | 0 (inactive) | 0 (inactive) | 0 (inactive) | 0 (inactive) | 0 (inactive) | 9 |
| Cc1nc2sccn2c(=O)c1CCN1CCC(=C(c2ccc(F)cc2)c2ccc(F)cc2)CC1 [Ritanserin] | 9 |  |  | 9 | 1 (active) | 0 (inactive) | 0 (inactive) | 0 (inactive) | 0 (inactive) | 0 (inactive) | 0 (inactive) | 1 (active) | 0 (inactive) | 1 (active) | 0 (inactive) | 0 (inactive) | 1 (active) | 0 (inactive) | 0 (inactive) |  |
| CCOC(=O)N1CCC(=C2c3ccc(Cl)cc3CCc3cccnc32)CC1 [loratadine] | 9 |  |  |  | 1 (active) | 0 (inactive) | 0 (inactive) | 0 (inactive) | 0 (inactive) | 0 (inactive) | 1 (active) | 0 (inactive) | 0 (inactive) | 0 (inactive) | 0 (inactive) | 0 (inactive) | 0 (inactive) | 0 (inactive) | 0 (inactive) |  |
| CCOC(=O)C1=C[C@]2(CC)CCCN3CCc4c(n1c1ccccc41)[C@@H]32 [Vinpocetine] | 9 |  |  | 9 | 1 (active) | 0 (inactive) | 0 (inactive) | 0 (inactive) | 0 (inactive) | 1 (active) | 0 (inactive) | 0 (inactive) | 0 (inactive) | 0 (inactive) | 0 (inactive) | 0 (inactive) | 1 (active) | 0 (inactive) | 0 (inactive) |  |
| C[C@@H]1CCN(C(=O)CC#N)C[C@@H]1N(C)c1ncnc2[nH]ccc12 | 9 |  |  |  | 1 (active) | 0 (inactive) | 0 (inactive) | 0 (inactive) | 0 (inactive) | 0 (inactive) | 1 (active) | 1 (active) | 1 (active) | 0 (inactive) | 0 (inactive) | 0 (inactive) | 0 (inactive) | 0 (inactive) | 0 (inactive) |  |
| CC(C)(C)c1cc(/C=C(\C#N)C(N)=S)cc(C(C)(C)C)c1O |  |  |  | 9 | 0 (inactive) | 1 (active) | 1 (active) | 1 (active) | 0 (inactive) | 1 (active) | 1 (active) | 1 (active) | 1 (active) | 1 (active) | 0 (inactive) | 0 (inactive) | 1 (active) | 1 (active) | 0 (inactive) | 3 |
| C=C1CC[C@H](O)C/C1=C\C=C1\CCC[C@]2(C)[C@@H]([C@H](C)/C=C/[C@H](C)C(C)C)CC[C@@H]12 [Calciferol] |  |  |  |  | 0 (inactive) | 0 (inactive) | 1 (active) | 0 (inactive) | 0 (inactive) | 0 (inactive) | 0 (inactive) | 0 (inactive) | 0 (inactive) | 0 (inactive) | 0 (inactive) | 0 (inactive) | 0 (inactive) | 0 (inactive) | 0 (inactive) | 9 |
| Cc1c(C)c2c(c(C)c1O)CC[C@@](C)(CCC[C@H](C)CCC[C@H](C)CCCC(C)C)O2 [Tocopherol (R,S)] |  |  |  |  | 0 (inactive) | 0 (inactive) | 0 (inactive) | 0 (inactive) | 0 (inactive) | 0 (inactive) | 1 (active) | 0 (inactive) | 0 (inactive) | 0 (inactive) | 0 (inactive) | 0 (inactive) | 0 (inactive) | 0 (inactive) | 0 (inactive) |  |
| CC1(C)CCC(C)(C)c2cc(C(O)C(=O)Nc3ccc(C(=O)O)cc3F)ccc21 (centres undefined) |  |  |  |  | 0 (inactive) | 0 (inactive) | 0 (inactive) | 0 (inactive) | 0 (inactive) | 0 (inactive) | 1 (active) | 0 (inactive) | 0 (inactive) | 0 (inactive) | 0 (inactive) | 0 (inactive) | 0 (inactive) | 0 (inactive) | 0 (inactive) |  |
| COc1ccc(CC2c3cc(OC)c(OC)cc3CC[N+]2(C)CCC(=O)OCCCCCOC(=O)CC[N+]2(C)CCc3cc(OC)c(OC)cc3C2Cc2ccc(OC)c(OC)c2)cc1OC (centres undefined) [Atracurium besilate] |  | 3 |  | 9 | 0 (inactive) | 0 (inactive) | 0 (inactive) | 0 (inactive) | 0 (inactive) | 0 (inactive) | 1 (active) | 1 (active) | 0 (inactive) | 0 (inactive) | 1 (active) | 0 (inactive) | 1 (active) | 0 (inactive) | 0 (inactive) |  |
| CO[C@H]1C=CO[C@@]2(C)Oc3c(C)c(O)c4c(O)c(c(/C=N/N5CCN(C)CC5)c(O)c4c3C2=O)NC(=O)C(C)=CC=C[C@H](C)[C@H](O)[C@@H](C)[C@@H](O)[C@@H](C)[C@H](OC(C)=O)[C@@H]1C [Rifampicin] |  |  |  |  | 0 (inactive) | 0 (inactive) | 1 (active) | 0 (inactive) | 0 (inactive) | 0 (inactive) | 1 (active) | 0 (inactive) | 0 (inactive) | 0 (inactive) | 0 (inactive) | 0 (inactive) | 0 (inactive) | 0 (inactive) | 0 (inactive) | 9 |
| Nc1ncnc2c1ncn2[C@@H]1O[C@H](CO)[C@@H](O)[C@H]1O [Adenosine] |  |  |  |  | 0 (inactive) | 0 (inactive) | 0 (inactive) | 0 (inactive) | 0 (inactive) | 1 (active) | 0 (inactive) | 0 (inactive) | 0 (inactive) | 0 (inactive) | 0 (inactive) | 0 (inactive) | 0 (inactive) | 0 (inactive) | 0 (inactive) |  |
